Data reported in PubChem BioAssay AID488969 (Vanderbilt High Throughput Screening Facility, 2010).
The full ranking holds about 110,000 compounds; the median of “z-score” is about -0.1, and the highest 2% start at about 2. The sample as a whole holds a higher share of the highest values than the screen did. Activity calls are given as the source filed them.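 How the source made its calls: active means z-score in the third read window above 3 or below -3; inactive means the rest.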

Biological target: Metabotropic glutamate receptor 8 (Rattus norvegicus) (UniProt P70579)
Test: mGluR8 Gi/Go-coupled signaling modulation – cell-based, rat, thallium flux, HTS, primary screen (AID 488969)
Details: HEK293 rat mGluR8, GIRK (G protein-gated inwardly rectifying potassium channel) thallium flux, FluoZin2; at 10 µM; stronger effect = higher value; submaximal glutamate (EC20) added with thallium

Chain of Metabotropic glutamate receptor 8 (Rattus norvegicus) (P70579 whole entry, looked up): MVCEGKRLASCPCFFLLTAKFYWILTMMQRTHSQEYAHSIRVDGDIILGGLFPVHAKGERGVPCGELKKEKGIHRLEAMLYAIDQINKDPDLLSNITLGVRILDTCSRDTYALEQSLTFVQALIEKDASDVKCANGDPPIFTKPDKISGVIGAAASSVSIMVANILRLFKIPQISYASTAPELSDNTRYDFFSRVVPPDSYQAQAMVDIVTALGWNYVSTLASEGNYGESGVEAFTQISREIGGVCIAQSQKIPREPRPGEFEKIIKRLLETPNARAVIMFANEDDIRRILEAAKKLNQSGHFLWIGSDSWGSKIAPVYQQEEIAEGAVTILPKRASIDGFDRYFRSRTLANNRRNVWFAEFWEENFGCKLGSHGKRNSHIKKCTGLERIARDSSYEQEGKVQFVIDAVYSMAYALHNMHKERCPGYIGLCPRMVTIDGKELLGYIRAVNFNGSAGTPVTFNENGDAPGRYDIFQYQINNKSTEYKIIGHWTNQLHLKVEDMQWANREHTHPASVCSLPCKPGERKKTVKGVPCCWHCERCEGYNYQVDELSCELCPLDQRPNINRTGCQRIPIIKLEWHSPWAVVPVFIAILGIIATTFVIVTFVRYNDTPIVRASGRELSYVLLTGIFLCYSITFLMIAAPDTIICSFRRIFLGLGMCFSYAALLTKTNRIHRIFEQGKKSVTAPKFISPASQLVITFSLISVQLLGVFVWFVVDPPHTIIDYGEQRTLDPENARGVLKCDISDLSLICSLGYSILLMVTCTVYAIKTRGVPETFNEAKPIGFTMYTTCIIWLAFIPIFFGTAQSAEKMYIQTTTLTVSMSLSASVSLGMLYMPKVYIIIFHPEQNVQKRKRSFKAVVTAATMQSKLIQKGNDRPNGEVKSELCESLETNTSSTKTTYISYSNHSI

Q: How did the z-score turn out when `O=S(=O)(Nc1ccc(N=Nc2ccccc2)cc1)c1ccccc1` was run?
A: Its z-score is -0.241.

Q: Which z-score does the source give for `CCCn1nnnc1NC(=O)c1cc(Cl)ccc1Cl` here?
A: Its z-score is 0.462.

Q: With `CCOC(=O)c1c(NC(=O)c2ccccc2C)sc2c1CC(C)(C)OC2` as the compound, how does the z-score read?
A: The z-score was -0.332.

Q: How did the z-score turn out when `O=C(COc1ccc(CO)cc1Cl)Nc1ccc(F)cc1` was run?
A: The z-score was 0.647.

Q: With `CCOC(=O)c1c(-c2ccccc2)csc1NC(=S)N(CC)CC` as the compound, how does the z-score read?
A: Its z-score is 0.121.

Q: With `CCOc1ccc(C(C)=O)cc1COC(=O)C1=COCCO1` as the compound, how does the z-score read?
A: Its z-score is -1.15.

Q: Which z-score does the source give for `OC(COc1ccc(OCc2ccccc2)cc1)CN1CCCCC1` (stereo unspecified) here?
A: The z-score was 2.76.

Q: How did the z-score turn out when `CCn1c(COc2ccccc2)nnc1SCc1ccc(C#N)cc1` was run?
A: Its z-score is -0.725.

Q: How did the z-score turn out when `COc1ccc(C/C(C)=N/NC(=S)Nc2ccc(C(C)C)cc2)cc1` was run?
A: The z-score was 0.256.

Q: `CC1CC2=C(CC1/C=N/NC(N)=S)C(C)(C)CCC2` (stereo unspecified) was tested. Which z-score did it give?
A: The z-score was 3.44 (active).

Q: Which z-score does the source give for `COc1ccc(C)cc1NC(=O)Nc1ccc(Br)cn1` here?
A: Its z-score is 0.233.

Q: Which z-score does the source give for `O=C(NCC(c1cccnc1)N1CCN(c2ccccc2F)CC1)c1cccc(Cl)c1` (stereo unspecified) here?
A: The z-score was 0.459.

Q: With `Cc1cccnc1NC(=S)NC(=O)c1cncc(Br)c1` as the compound, how does the z-score read?
A: Its z-score is -0.14.

Q: `COc1ccccc1C(=O)Nc1ccc(Oc2ncnc3sc(-c4ccccc4)cc23)cc1` was tested. Which z-score did it give?
A: Its z-score is -0.975.

Q: Which z-score does the source give for `COC(=O)c1cc(NC(=O)c2cc(C)oc2C)cc(C(=O)OC)c1` here?
A: The z-score was 0.433.

Q: How did the z-score turn out when `NC(=O)c1cccnc1Nc1ccccc1Cl` was run?
A: Its z-score is -0.423.

Q: How did the z-score turn out when `CCc1cc2c(N[C@@H](C)C(=O)O)ncnc2s1` was run?
A: Its z-score is 0.00833.

Q: How did the z-score turn out when `Cc1cccc(NC(=O)C2CCCC2)c1` was run?
A: Its z-score is 0.277.

Q: `CCc1ccc(OCC(=O)NC(NC(=S)Nc2ccccc2OC)C(Cl)(Cl)Cl)cc1` (stereo unspecified) was tested. Which z-score did it give?
A: The z-score was -0.163.

Q: For `CCC(N1CCOC1=O)S(=O)(=O)c1ccc(C)cc1` (stereo unspecified), which z-score is on record?
A: The z-score was -0.148.

Q: Which z-score does the source give for `O=[N+]([O-])c1ccc(-c2cn(-c3ccc(Cl)cc3)c(=S)[nH]2)cc1` here?
A: The z-score was 2.83.

Q: Which z-score does the source give for `O=c1c2ccccc2nc(-c2ccc(Cl)cc2)n1C1CCS(=O)(=O)C1` (stereo unspecified) here?
A: Its z-score is -0.341.

Q: With `CCOCCCNC(=O)/C(C#N)=C/c1ccc(-c2ccc(S(=O)(=O)N3CCOCC3)cc2)o1` as the compound, how does the z-score read?
A: Its z-score is 2.32.

Q: With `CCOC(=O)c1sc(NC(=O)CN(CC)CC)c(C(=O)OCC)c1C` as the compound, how does the z-score read?
A: The z-score was -0.132.

Q: How did the z-score turn out when `C/C(=N/NC(=O)c1cc(Cl)ccc1O)C12CC3CC(CC(C3)C1)C2` was run?
A: Its z-score is 3.19 (active).

Q: Which z-score does the source give for `COn1c2c(c3c4no[n+]([O-])c4ccc31)CCCC2` here?
A: The z-score was -0.414.

Q: With `CCc1ccc(S(=O)(=O)c2n[nH]n3c2nc(=O)c2ccccc23)cc1` as the compound, how does the z-score read?
A: Its z-score is 0.475.

Q: `O=C(CCCCCNc1nc(=S)[nH]c2ccccc12)NCCc1ccccc1` was tested. Which z-score did it give?
A: Its z-score is 0.302.

Q: Which z-score does the source give for `Cc1nc2ccccn2c1C(=O)NN` here?
A: Its z-score is 2.34.

Q: `O=C(CSc1nc(CCC2CCCC2)nc2ccccc12)NCc1ccc2c(c1)OCO2` was tested. Which z-score did it give?
A: The z-score was 8.15 (active).

Q: `CCNC(=S)N(Cc1ccco1)Cc1cc2cc3c(cc2[nH]c1=O)OCCO3` was tested. Which z-score did it give?
A: Its z-score is 0.158.

Q: With `O=C(Nc1cccc(F)c1)C1CCCN1S(=O)(=O)c1cccc2cccnc12` (stereo unspecified) as the compound, how does the z-score read?
A: Its z-score is -0.182.

Q: For `CCn1c(-c2cc(-c3ccc(OC(C)C)cc3)nc3ccccc23)n[nH]c1=S`, which z-score is on record?
A: The z-score was 1.25.

Q: For `Cc1cc(NC(=O)c2ccc(C)s2)n(-c2ccccc2)n1`, which z-score is on record?
A: Its z-score is 0.239.

Q: How did the z-score turn out when `O=[N+]([O-])c1ccc(N2CCN(S(=O)(=O)c3ccc(Cl)cc3)CC2)cc1NCC1CCCO1` (stereo unspecified) was run?
A: The z-score was -0.211.

Q: With `COc1cc(CNc2ccc(N3CCCC3)cc2)ccc1OCc1ccccc1` as the compound, how does the z-score read?
A: Its z-score is 3.82 (active).

Q: For `CCOC(=O)c1[nH]cnc1C(=O)NC1CCCCC1`, which z-score is on record?
A: The z-score was -0.225.

Q: With `Fc1cc(F)c2nc(N3CCCCC3)sc2c1` as the compound, how does the z-score read?
A: The z-score was -0.14.

Q: `O=C(Cc1cccs1)Nc1nnc(Cc2ccccc2)s1` was tested. Which z-score did it give?
A: Its z-score is -0.0843.

Q: With `COc1ccc(-c2nc3c(c(=O)n(C)c(=O)n3C)n2CC2CC(c3ccccc3)=NO2)cc1OC` (stereo unspecified) as the compound, how does the z-score read?
A: The z-score was 2.08.

Q: How did the z-score turn out when `COc1ccccc1CNCc1ccc(OC)c(OC)c1OC` was run?
A: The z-score was 2.07.

Q: `Cn1c(SCCOc2cccc(Cl)c2)nnc1-c1ccncc1` was tested. Which z-score did it give?
A: Its z-score is -0.17.

Q: With `Cc1nnc(NC(=O)c2cccc(S(=O)(=O)N3CCc4ccccc43)c2)s1` as the compound, how does the z-score read?
A: Its z-score is 0.437.

Q: With `O=C(Cc1csc(-c2ccccc2)n1)NCc1ccc(F)cc1` as the compound, how does the z-score read?
A: Its z-score is -0.252.

Q: With `Oc1[nH]c2ccccc2c1C=NCC1CCCO1` (stereo unspecified) as the compound, how does the z-score read?
A: The z-score was -0.00202.

Q: `CN(C)c1ccc(/C=N\Nc2nc(-c3ccccc3)cc(=O)[nH]2)cc1` was tested. Which z-score did it give?
A: Its z-score is -0.138.

Q: With `O=C(Nn1c(SCc2ccccc2F)nc2ccsc2c1=O)c1ccccc1` as the compound, how does the z-score read?
A: The z-score was -0.0125.

Q: For `CCCCn1nnc(NC(=O)c2ccc(-c3cccc(Cl)c3)o2)n1`, which z-score is on record?
A: The z-score was -0.581.

Q: Which z-score does the source give for `Cc1cc(C)c2c(N)c(C(=O)c3cccc(Cl)c3)sc2n1` here?
A: Its z-score is -0.231.

Q: How did the z-score turn out when `COCCCn1c(C)nnc1SCC(=O)NCc1ccco1` was run?
A: The z-score was -0.305.

Q: How did the z-score turn out when `Cc1cc(=O)n(C)c(=O)n1CC(=O)N1CCCCCC1` was run?
A: Its z-score is 0.975.

Q: With `O=C(Oc1ccc(Br)cc1C(=S)N1CCCCC1)c1cc([N+](=O)[O-])cc([N+](=O)[O-])c1` as the compound, how does the z-score read?
A: The z-score was 0.762.

Q: `COC(=O)Nc1nnc(Cc2ccc(Cl)cc2)s1` was tested. Which z-score did it give?
A: Its z-score is 2.4.

Q: `C=CCN1C(=O)/C(=C2/Sc3ccccc3N2C)SC1=Nc1c(C)n[nH]c1C` was tested. Which z-score did it give?
A: Its z-score is 3.97 (active).

Q: With `CCn1c(=N)n(CC(O)COc2cccc(C)c2)c2ccccc21` (stereo unspecified) as the compound, how does the z-score read?
A: The z-score was 0.778.

Q: How did the z-score turn out when `COc1ccc(C(=O)Nc2cc(OC)c(NC(=O)c3ccco3)cc2OC)cc1` was run?
A: Its z-score is -0.196.

Q: Which z-score does the source give for `Cc1ccc(C(=O)c2oc3ccccc3c2NC(=O)c2cc(-c3ccccc3O)n[nH]2)cc1` here?
A: The z-score was 0.291.

Q: With `OC(CN1C2=NCCCN2c2ccccc21)c1ccc(Br)cc1` (stereo unspecified) as the compound, how does the z-score read?
A: The z-score was 3.3 (active).

Q: With `Cc1ccc(S(=O)(=O)N2C(=O)C(c3ccccc3)SC2=Nc2ccccc2)cc1` (stereo unspecified) as the compound, how does the z-score read?
A: Its z-score is 0.00767.

Q: With `O=C(CCC(=O)c1cccs1)Nc1ccc(F)c(F)c1F` as the compound, how does the z-score read?
A: The z-score was 0.32.

Q: With `CCOc1ccc(N=Cc2c(C)[nH]n(-c3nc4ccccc4[nH]3)c2=O)cc1` as the compound, how does the z-score read?
A: Its z-score is 0.0911.

Q: With `COc1cc2c(cc1NC(=O)CSc1ccccc1)oc1ccccc12` as the compound, how does the z-score read?
A: The z-score was -0.258.

Q: For `CC1CCN(C(=S)NCCc2ccccc2)CC1`, which z-score is on record?
A: The z-score was -0.0312.

Q: For `CCc1c(C)nc2ncnn2c1Nc1ccc(C(C)=O)cc1`, which z-score is on record?
A: The z-score was 0.0606.

Q: `Cn1c(NC(=O)c2ccco2)cc(=O)n(C)c1=O` was tested. Which z-score did it give?
A: The z-score was -0.188.

Q: `Cc1nc2ccc(NC(=O)c3ccc(S(=O)(=O)N4CCOCC4)cc3)cc2s1` was tested. Which z-score did it give?
A: The z-score was -0.182.

Q: For `O=C(N1CCN(c2ccccc2)CC1)C12CC3CC(CC(C3)C1)C2`, which z-score is on record?
A: Its z-score is -0.202.

Q: With `COc1ccccc1C(=O)Nc1ccc(C)cc1C(=O)c1ccccc1` as the compound, how does the z-score read?
A: The z-score was -0.242.

Q: With `CC(=O)Nc1ccc(NC(=O)CSc2ccc(C(F)(F)F)cc2[N+](=O)[O-])cc1` as the compound, how does the z-score read?
A: The z-score was -0.252.

Q: How did the z-score turn out when `O=C1CN(C(=O)CSc2nc3ccccc3n2CCc2ccccc2)c2ccccc2N1` was run?
A: Its z-score is -0.346.

Q: How did the z-score turn out when `CN(CCC#N)C(=O)CSc1ncnc2sc(-c3ccccc3)cc12` was run?
A: The z-score was 8.2 (active).

Q: Which z-score does the source give for `CCCCN(C)C1=CC2=CC(=C(C#N)C#N)CCC2CC1` (stereo unspecified) here?
A: The z-score was 5.11 (active).

Q: Which z-score does the source give for `NC(=O)C1CNc2ccccc2O1` (stereo unspecified) here?
A: Its z-score is 2.79.

Q: For `COc1ccc(-c2nnc(NC(=O)c3ccc(F)cc3)o2)cc1`, which z-score is on record?
A: The z-score was 5.46 (active).

Q: For `CNC(=S)Nc1cc(Cl)ccc1Oc1ccccc1`, which z-score is on record?
A: The z-score was 0.287.

Q: How did the z-score turn out when `CCn1c(-c2csc(-c3ccccc3)n2)n[nH]c1=S` was run?
A: The z-score was 0.398.
